Mdm2 MdmX PPI: disrupts the human Mdm2-MdmX interaction. inhibition, % at 8 µM. O15151+Q00987. 3% of 330,000 active. SaOS-2 split-luciferase Mdm2/MdmX complementation, luminescence;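 active means inhibition of at least 50% at 8 µM in the primary screen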
Target sequence (O15151 whole entry, looked up): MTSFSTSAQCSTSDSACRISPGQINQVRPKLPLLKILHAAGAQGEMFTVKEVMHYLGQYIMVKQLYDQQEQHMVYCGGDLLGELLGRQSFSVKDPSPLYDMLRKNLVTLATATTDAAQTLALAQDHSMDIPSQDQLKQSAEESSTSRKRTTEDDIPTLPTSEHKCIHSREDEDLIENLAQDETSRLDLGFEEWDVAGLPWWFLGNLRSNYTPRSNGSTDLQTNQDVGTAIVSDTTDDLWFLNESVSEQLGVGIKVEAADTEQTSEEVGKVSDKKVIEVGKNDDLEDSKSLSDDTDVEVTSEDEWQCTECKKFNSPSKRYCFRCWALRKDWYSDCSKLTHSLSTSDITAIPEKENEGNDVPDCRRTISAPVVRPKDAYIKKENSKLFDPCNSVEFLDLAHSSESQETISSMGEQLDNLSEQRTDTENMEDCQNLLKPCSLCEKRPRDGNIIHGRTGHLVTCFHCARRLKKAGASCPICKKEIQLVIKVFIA
Target sequence (Q00987 whole entry, looked up): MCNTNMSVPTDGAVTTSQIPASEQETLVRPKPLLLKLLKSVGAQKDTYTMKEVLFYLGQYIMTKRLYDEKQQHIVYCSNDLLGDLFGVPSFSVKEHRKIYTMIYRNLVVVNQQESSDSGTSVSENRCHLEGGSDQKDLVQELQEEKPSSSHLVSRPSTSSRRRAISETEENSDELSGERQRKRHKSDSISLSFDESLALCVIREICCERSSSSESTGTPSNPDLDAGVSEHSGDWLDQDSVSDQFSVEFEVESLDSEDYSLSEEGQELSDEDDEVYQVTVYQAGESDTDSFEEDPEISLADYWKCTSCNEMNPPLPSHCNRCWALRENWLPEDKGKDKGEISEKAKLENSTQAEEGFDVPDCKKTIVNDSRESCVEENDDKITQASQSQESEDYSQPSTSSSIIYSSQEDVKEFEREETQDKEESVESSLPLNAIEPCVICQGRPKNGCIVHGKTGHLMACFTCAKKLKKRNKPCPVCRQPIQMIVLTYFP
Beta cell apopt: blocks beta cell apoptosis; INS-1E cytokine-induced death, ATP luminescence, 48 h; percent of positive-control rescue, neutral wells zero; protection from apoptosis, % (no concentration beside the values); 0.8% of 300,000 active; AID 435005;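 active means Every replicate reaches about 75%, or at least half do and their mean reaches it too, limit read from the data; inconclusive means At least half of replicates reach the limit but their mean does not; inactive means Under half of replicates reach the limit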;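 further: 0% = cytokine-treated negative control wells and 100% = positive control rescue; higher means more ATP so stronger rescue from cytokine killing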
CSC inhib: blocks cancer stem cells; cancer stem cell-like cells viability, luminescence; inhibition, % at 7.5 µM; 1.1% of 300,000 active; AID 2717; in the data active means inhibition above about 75%; inconclusive means no clear call, values can overlap the other calls; tested in HMLE shEcad cells
aSyn 5UTR inh: 5' untranslated region of α-synuclein, MLPCN primary screen | inhibition, % (tested at 7.5 µM) | alpha-synuclein 5'UTR reporter, inhibitor activity | 0.82% of 300,000 active | AID 1813; in the data active means inhibition above about 60%; inconclusive means no clear call, values can overlap the other calls;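 further: H4 neuroglioblastoma cells stably carrying SNCA 5'UTR luciferase fusion; 0% = DMSO wells and 100% = positive control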
Bfl-1 A1 inh: inhibitors of the anti-apoptotic protein A1, read as caspase activation | AID 2462 | caspase activation, % (no concentration beside the values) | MEF A1-2A-BIM cells, Caspase-Glo 3/7 luminescence, 3 h; percent of clofoctol response, vehicle zero | 0.066% of 330,000 active;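 active means over half of replicate activation scores above 10%, or exactly half above 10 with the replicate mean above 10; inconclusive means replicate mean below 10 yet half the replicates above 10; inactive means over half of replicates below 10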
Mdm2 MdmX conf: human Mdm2/MdmX binding inhibition, confirmed | luminescent assay | inhibition, % at 8 µM | shares compounds with Mdm2 MdmX PPI | 55% of 10,000 active; in the data active means inhibition above about 40%
FLuc counter: counter-screen for Mdm2/MdmX inhibitors: full-length luciferase; SaOS-2 full-length luciferase counterscreen, luminescence; AID 504607; shares compounds with Mdm2 MdmX PPI; inhibition, % at 8 µM; 77% of 6,200 active;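 active means mean inhibition at 8 µM reaching about 37%, which flags the compound as non-specific, limit read from the data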;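 further: p53-null SaOS-2 cells with luciferase driven by a doxycycline-inducible promoter; compound on cells about two nights before reading with doxycycline added after day one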
Active calls of the source: *; ? = inconclusive; / = no result shown. A selection: hits, their analogues and other compounds. The true share with any hit is near 4.1%.

SMILES | Mdm2 MdmX PPI | Beta cell apopt | CSC inhib | aSyn 5UTR inh | Bfl-1 A1 inh | Mdm2 MdmX conf | FLuc counter
Cc1onc(-c2ccccc2)c1C(=O)OCCOc1cccc(Cl)c1 | 52* | / | 74 | -70 | 1 | 62* | 64*
O=C(Nc1cnn(C23CC4CC(CC(C4)C2)C3)c1)c1cnn2c(C(F)(F)F)cc(-c3ccco3)nc12 | 58* | 20 | 43 | 23 | 0 | 17 | /
c1ccc(Cn2ncc3c(Nc4ccccc4)ncnc32)cc1 | 6 | 1 | 8 | 40 | 0 | / | /
Cc1ccsc1C(=O)Nc1cccc(-n2cnnn2)c1 | 15 | 2 | 10 | -13 | 0 | / | /
CCCCn1c(=N)n(CC(=O)c2ccc(Br)s2)c2ccccc21 | 97* | 83* | 36 | -13 | 0 | 59* | 53*
Cc1ccc2cc3c(N)c(C(=O)N4CCOCC4)sc3nc2c1 | -20 | -11 | -2 | -7 | -6 | / | /
CC1CCCCN1C(=O)CSc1nc(C2CC2)nc2ccccc12 (stereo not given) | 34 | 0 | / | -20 | 0 | / | /
CCN1C(=O)C(O)(C2COC(C)(C)CC2=O)c2cc(Br)ccc21 (stereo not given) | 55* | -3 | 36 | 6 | 0 | 52* | 68*
COc1ccc(NC(=O)CN(C)C(=O)c2cc(-c3cccs3)nn2-c2ccccc2)cc1 | 27 | -4 | -12 | 19 | 0 | / | /
Cc1cccc(NC(=O)c2nc[nH]c2C(=O)N[C@@H](CC(C)C)C(=O)OC(C)(C)C)c1 | 34 | 46 | / | 5 | -2 | / | /
Cn1c(=N)n(CC(=O)c2ccc(Cl)c(Cl)c2)c2ccccc21 | 78* | 5 | 8 | 81* | -5 | 73* | 145*
CCOC(=O)N1C(=O)[C@](c2ccc(Cl)cc2)(C(C)C)N1C(=O)OCC | 80* | 11 | 17 | -25 | 1 | 44* | 49*
Cc1ccc(NC(=O)C(=O)NCCc2c[nH]c3ccccc23)cc1C | 2 | 5 | 28 | -9 | -1 | / | /
CNC(=O)c1c(NC(=O)CCS(=O)(=O)c2ccc(F)cc2)sc(C)c1C | -7 | -5 | 4 | -8 | 0 | / | /
COc1ccc2cc(C(=O)N/N=C/c3sc4ccccc4c3O)ccc2c1 | 89* | 92* | 147* | -2 | -1 | 89* | 32
COc1ccc(Cc2nnc(NC(=O)c3cccc(C)c3)s2)cc1 | -18 | -2 | -7 | -4 | 1 | / | /
Cc1cc(NC(=O)C2CCCC2)n(-c2nc3ccccc3[nH]2)n1 | 53* | 7 | -13 | 8 | 0 | 41* | 63*
Cc1cccc(NC(=O)c2c([N+](=O)[O-])cnn2C)c1 | 4 | 2 | -12 | 7 | 2 | / | /
CCn1nc(C)c(CN2CCC(n3nccc3NC(=O)Cc3ccccc3)CC2)c1C | 27 | -9 | 4 | 6 | 1 | / | /
O=S(=O)(NCCOc1ccccc1F)c1cccc(Br)c1 | 22 | -6 | 2 | / | 0 | / | /
CCCCCCOc1ccc(/C(C)=N/NC2=NCCN2)cc1 | 90* | 47 | 100* | -46 | 0 | 31 | /
COc1ccc(C(C)=NNC(=O)c2cccc(S(=O)(=O)N3CCCC3)c2)cc1 | 4 | -3 | -7 | / | 3 | / | /
C[C@H](NC(=O)c1ccccc1)C(=O)OCC(=O)Nc1sccc1C(N)=O | 13 | 1 | -1 | / | -1 | / | /
CCCOc1ccc(/C=N/NC(=O)CN2CCCCC2)cc1OCC | 1 | -5 | -7 | 3 | 0 | / | /
COc1ccc(OC)c(NC(=O)CCN2CCN(c3ccccc3OC)CC2)c1 | 8 | -1 | 0 | 8 | 0 | / | /
CCOC(=O)c1ccc(N2CCOCC2)c(NC(=O)c2c(-c3ccccc3)noc2C)c1 | 60* | / | 53 | 46 | 0 | 67* | 54*
